Our source for the inhibition (viability loss, TRAIL sensitization) values is PubChem BioAssay AID624354 (Sanford-Burnham Center for Chemical Genomics, 2012).

The campaign covered roughly 360,000 compounds. About 3,800 (1.1%) were called active.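 The calls were made as follows: active = compounds causing at least 50% loss of cell viability in the single-dose screen, relative to plate controls; inactive = the rest.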 Shown is part of a subset that was picked to be rich in actives.

The assay in a line: TRAIL-exposed caspase-8 expressing cell killing – NB7+C8 cells, ATPlite luminescence, TRAIL sensitizer project, primary screen (AID 624354). To be noted: at 10 µM, active compounds read high. A general note: Cellular ATP, detected with luciferase, serves as a proxy for viable cell number.
Regarding `Cc1nc2cc(NCc3cccs3)ccc2n1C`, the inhibition (viability loss, TRAIL sensitization) is 2.96% (inactive).
Then `S=c1[nH]nc(/C=C/c2ccccc2)o1`, with 0.666% (inactive); and `CC(C)NC(=O)CSc1nnc(COc2ccccc2Cl)o1`, with 11.2% (inactive).
In the case of `COc1ccc(C(=O)/C=C/Nc2ccccn2)cc1`, the inhibition (viability loss, TRAIL sensitization) was 73.3% (active).
For `COc1ccc(COC(=O)c2n[nH]c3ccccc23)cc1F` the value was -10.3% (inactive); for `Cc1ccc(NNC(=O)C2CCC2)cc1C`, -7.51% (inactive); for `Cc1oc2c(F)c(F)c(F)c(F)c2c1S(=O)(=O)Nc1cccc(C(F)(F)F)c1`, 29.6% (inactive).
Then `N#CCCN(C(=O)Nc1ccc(Cl)c(Cl)c1)C1CCCCC1`, with 7.87% (inactive).
In the case of `O=C(COc1cccc(F)c1)Oc1ccc(C(=O)c2ccccc2)cc1`, the inhibition (viability loss, TRAIL sensitization) was 7.92% (inactive).
For `COc1ccc(/C=N/NC(=O)C(C)N(c2ccc(OC)cc2)S(C)(=O)=O)cc1` (centres undefined) the value was -5.4% (inactive); for `Cc1ccc2cccc(OCCCOc3ccccc3CO)c2n1`, -4.7% (inactive); for `CCOc1ccc(-c2nnc(-c3ccco3)o2)cc1`, 55.3% (active).
Then `COc1cccc(C(NC(C)=O)c2nc(-c3ccccc3OC)cs2)c1` (centres undefined), with 2.76% (inactive).
Then `CC(=O)c1nnn(-c2ccc(Cl)cc2C#N)c1C`, with 2.75% (inactive); and `Cc1cccc(/C(N)=N/OC(=O)c2ccccc2Cl)c1`, with 60.5% (active).
For the compound `Fc1ccc2cnc(-c3ccccc3)cc2c1`, the inhibition (viability loss, TRAIL sensitization) is -5.36% (inactive).
Then `COc1ccc(-c2nc3ccc(Br)cn3c2Cc2ccc(C)cc2)cc1OC`, with 3.92% (inactive).
On to `Clc1ccc(COn2c(-c3ccc(Cl)cc3Cl)nc3ncccc32)cc1`, for which the inhibition (viability loss, TRAIL sensitization) is 7.77% (inactive).
Then `Cc1ccc(CN2CC(N3CCC(Cc4ccccc4)CC3)CS2(=O)=O)cc1` (centres undefined), with -13.4% (inactive); and `CCCn1c(C)cc(C(=O)COC(=O)c2c(C)nn(-c3ccccc3)c2C)c1C`, with 1.44% (inactive).
As to `COC(=O)/C(=C\Nc1ccccc1)NC(=O)c1ccc(Cl)cc1Cl`, the inhibition (viability loss, TRAIL sensitization) is 10.1% (inactive).
For `Cc1ccccc1CS(=O)(=O)CC1(O)CCN(C(=O)c2cccc(C(F)(F)F)c2)CC1` the value was 8.2% (inactive); for `CCOc1ccc(C(C)=O)cc1COC(=O)c1cnc(Cl)c(Cl)c1`, 64.1% (active); for `CCC(C)C(NC(=O)C1CCC(=O)N1C(=O)OCc1ccccc1)C(=O)NC(C(=O)N1CCCC1C(N)=O)C(C)CC` (centres undefined), 1.84% (inactive).
Then `CC(=O)c1c(O)cc2n(c1=O)-c1ccc(Cl)cc1C2(C)C`, with 5.66% (inactive); and `Cc1oc2c(c1C(=O)N1CCOCC1)C(=O)c1ccccc1C2=O`, with 88.8% (active); and `Cc1cccc(CS(=O)(=O)c2ncc(Cl)c(C(=O)Nc3ccc(F)cc3)n2)c1`, with 36% (inactive).
With `COc1cccc(-c2nc3cc(C)ccc3o2)c1`, the inhibition (viability loss, TRAIL sensitization) is 52.6% (active).
For `CCOc1cc(N2CCOCC2)c(OCC)cc1NC(=O)COc1cccc2cccnc12` the value was 53.6% (active); for `CCC(C(=O)Nc1c(C)cccc1C)n1c(-c2cc(C)cs2)nc2ccccc21` (centres undefined), 9.25% (inactive).
For `C=CCc1c(C)nc2cc(-c3ccccc3)[nH]n2c1=O` the value was 30.8% (inactive); for `COc1ccc(S(=O)(=O)N2CN(CCc3ccc(OC)c(OC)c3)c3nc4ccccc4nc32)cc1`, 5.09% (inactive).
For `CCCCN(C(=O)C1=NN(c2cc(C)ccc2C)C(=O)CC1)c1c(N)n(CCC)c(=O)[nH]c1=O` the value was -7.09% (inactive); for `Cc1ccnc(N2C(=O)c3ccc([N+](=O)[O-])cc3C2=O)c1`, -23.1% (inactive); for `COc1ccc(NC(=O)c2ccc(OC)cc2)cc1`, 50.5% (active).
Regarding `COC(=O)C[C@@H]1C=C[C@@H](NS(=O)(=O)c2cccc(OC)c2)[C@@H](CO)O1`, the inhibition (viability loss, TRAIL sensitization) was 4.54% (inactive).
For `Cc1noc(C)c1NC(=O)N(C)C[C@@H]1Oc2cc(Br)ccc2S(=O)(=O)N([C@@H](C)CO)C[C@H]1C` the value was 8.07% (inactive).
Then `C[C@H]1NS(=O)(=O)c2cc(Cl)ccc2O[C@@H]1c1ccccc1`, with 11.6% (inactive); and `CCOc1ccc2nc(N(CCCN(C)C)C(=O)c3ccc(C(=O)c4ccccc4)cc3)sc2c1`, with 84.6% (active).
For `CCOC(=O)N1CCN(S(=O)(=O)c2ccc(C(=O)Nc3ccc(F)cc3F)cc2)CC1` the value was 4.58% (inactive).
Turning to `Nc1nc2ncccn2c1-c1ccccc1`, the inhibition (viability loss, TRAIL sensitization) is -21.7% (inactive).
For `CN1CCC(OC(=O)COc2ccc(Cl)cc2Cl)CC1` the value was -7.75% (inactive).
For `Nc1c(-c2cccc(Cl)c2)cnn1-c1cccc([N+](=O)[O-])c1` the value was -1.5% (inactive); for `CC(=O)Nc1ccc(SCC(=O)NC(=O)c2ccc(Cl)cc2)cc1`, -7.06% (inactive).
Then `Cc1cc(/C=C2/C(=N)N3C(=NC2=O)SN=C3S(C)(=O)=O)c(C)n1-c1ccccc1`, with 72.2% (active); and `O=C(C(=O)N1CCC(c2ccccc2)CC1)c1ccccc1`, with -9.02% (inactive); and `COc1cc(SC)ccc1C(=O)Nc1nc(C)cs1`, with 92.9% (active).
Consider `CN(C)c1cccc(NC(=O)c2ccc(-c3ccc(F)c(F)c3)c3ccoc23)c1`, for which the inhibition (viability loss, TRAIL sensitization) is 20.1% (inactive).
Regarding `COc1cc(C=NC2CCCCC2)ccc1O`, the inhibition (viability loss, TRAIL sensitization) is -2.08% (inactive).
For `C#CCNc1ccc(C(=O)OCC)cc1` the value was 3.56% (inactive); for `O=C(NNC(=O)c1ccccc1O)c1ccccc1O`, 59.8% (active); for `COc1ccc(N(C)S(=O)(=O)c2cccc3nsnc23)cc1`, -0.348% (inactive).
As to `OCCCNC(c1ccccc1)c1ccc(O)cc1` (centres undefined), the inhibition (viability loss, TRAIL sensitization) is 20.3% (inactive).
Then `CC[C@H](C)[C@@H](C(=O)N1CCNCC1)n1cc([C@@H](N)Cc2ccc(O)cc2)nn1`, with -6.33% (inactive).
Then `O=C(COc1ccc2c(C(F)(F)F)cc(=O)oc2c1)Nc1ccc2c(c1)OCCO2`, with -2.58% (inactive); and `CN(CCO)c1ccc(/C=N/Nc2nncc3ccccc23)cc1`, with 95.3% (active).
Then `COc1ccc(C(=O)OCC(=O)c2ccc(C)c(S(=O)(=O)N3CCOCC3)c2)cc1OC`, with 18.4% (inactive); and `Cc1c(CNCCc2ccccc2)c(C(=O)O)c(C)n1-c1ccccc1`, with -25.6% (inactive); and `Cc1c(Cl)c([N+](=O)[O-])nn1CC(=O)NCCCN1CCOCC1`, with 27.8% (inactive).
For `Cc1ccc2cc(CCNC(=O)c3ccc4c(c3)OCO4)c(=O)[nH]c2c1`, the inhibition (viability loss, TRAIL sensitization) is 1.68% (inactive).
For `CCCC(O)(CCC)C(=O)NN(C(=O)CCl)c1cccc(C)c1` the value was 5.97% (inactive); for `c1ccc2[nH]c(-c3nc4ccccc4[nH]3)nc2c1`, 69.4% (active); for `COc1ccc(C(=O)NC(C)c2nccs2)cc1OC1CCN(C(C)C)CC1` (centres undefined), -24.4% (inactive).
Then `O=[N+]([O-])c1c(NCCO)cc(Sc2nc3ccccc3s2)c2nonc12`, with 20.4% (inactive).
Then `CCCc1cc(=O)[nH]c(SCC(=O)c2c(N)n(CC(C)C)c(=O)n(C)c2=O)n1`, with 84.5% (active); and `CCN(C(=O)CN1C(=O)/C(=C/c2ccc(F)cc2)SC1=S)C1CCS(=O)(=O)C1` (centres undefined), with -9.46% (inactive); and `Cc1ccc(NC(=O)CCOc2ccccc2)cc1S(=O)(=O)Nc1ccccc1Cl`, with 5.58% (inactive).
Take `O=C(NCc1ccccn1)[C@@H]1CCCN1C(=O)[C@@H]1CCCN1C(=O)c1ccccc1`: the inhibition (viability loss, TRAIL sensitization) is -14% (inactive).
As for `O=C(/C=C/Nc1ccc(S(=O)(=O)Nc2cnc3ccccc3n2)cc1)c1cccnc1`, the inhibition (viability loss, TRAIL sensitization) was -7.32% (inactive).
Turning to `Cn1cncc1C#Cc1c(-c2ccsc2)sc2ccccc12`, the inhibition (viability loss, TRAIL sensitization) is 0.155% (inactive).
For `CC(=O)C[C@H](O)CC(=O)[C@@H]1OC(=O)[C@@H](C)C/C=C\Cc2ccccc21` the value was -3.79% (inactive).
`Nc1cc(C(F)(F)F)ccc1N1CCOCC1`: the inhibition (viability loss, TRAIL sensitization) is -31.5% (inactive).
For `COc1ccc(CC(N)c2csc(NC(=O)Cc3ccccc3)n2)cc1` (centres undefined) the value was -6.08% (inactive); for `Brc1ccc(C2CC(c3ccccc3)=Nc3ccccc3N2)cc1` (centres undefined), 24.3% (inactive); for `Cc1cc(C)cc(NC(=O)NCc2ccccn2)c1`, 7.88% (inactive).
As for `CC(C)(C)NC(=O)C(CCc1ccccc1)n1c(=O)c(-c2ccccc2)nc2ccccc21` (centres undefined), the inhibition (viability loss, TRAIL sensitization) was -2.69% (inactive).
For `COc1ccc(-c2noc(CNC(=O)C(C)Oc3ccccc3)n2)cc1` (centres undefined), the inhibition (viability loss, TRAIL sensitization) was -4.7% (inactive).
Then `CC1(C(=O)NS(=O)(=O)c2ccccc2)CCN1C(=O)Cc1ccc(-c2ccccc2)cc1` (centres undefined), with 4.55% (inactive); and `COc1cccc2cc(/C(C)=N/NC(=O)c3ccco3)oc12`, with 4.04% (inactive).
For `O=C(Nc1ccc(OC(F)(F)F)cc1)c1ccc2c(c1)no[n+]2[O-]` the value was 86.8% (active); for `COc1ccc(C(=O)NC(Cc2ccc(OC(=O)c3ccc(OC)cc3)cc2)C(=O)O)cc1` (centres undefined), 7.3% (inactive).
Then `Cc1nc2ccccc2n1C(=O)N1CCOCC1`, with -8.36% (inactive); and `C[C@@H](Nc1nc(-c2ccccc2)nc2c1oc1ccccc12)C(=O)O`, with -9.15% (inactive); and `CCOC(=O)c1c(NC(=O)CCl)sc(C(=O)N(CC)CC)c1C`, with 92.5% (active).
As for `CCOC(=O)c1c(C)[nH]c2c1-c1ccccc1C(=O)C2=O`, the inhibition (viability loss, TRAIL sensitization) is 94% (active).
For `CC1=NNC(=O)C1CCC(=O)N/N=C\c1cccc(Cl)c1` (centres undefined) the value was -5.29% (inactive).
For `Cc1ccc(/C=N/NC(=O)c2sccc2OCc2ccc(F)cc2)cc1` the value was 15.2% (inactive).
For `O=[N+]([O-])c1ccc(C=Nc2ccc(Cl)cc2Cl)s1` the value was 53.8% (active); for `COc1cccc(NC(=O)CN(C)CC(=O)c2c(N)n(Cc3ccccc3)c(=O)n(C)c2=O)c1`, -2.67% (inactive).
